Compounds without any hit were thinned out: in the full panel of roughly 79,000, 15% have a hit. Activity calls are given as the source filed them. No stated cut-off is given here; in the data, active means growth inhibition above about 70%; inactive means the rest.
How the values were obtained:
[1] = NCI Yeast Anticancer Drug Screen. Data for the wt1 strain (AID 149);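 further: 0% = growth of vehicle-treated wt1 cultures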; conditions: S. cerevisiae wt1 strain (SPY 50644) growth inhibition, hits give high values
How it was run: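 Readout: yeast growth inhibition, normalised to vehicle controls, in the wt1 strain exposed to test compounds.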

[2] = NCI Yeast Anticancer Drug Screen. Data for the rad50EPP+ strain (AID 151);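 further: 0% = growth of vehicle-treated control cultures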; conditions: S. cerevisiae rad50 mutant strain, hits give high values
How it was run: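 Exposing the rad50EPP+ strain to each compound, growth was compared with vehicle-only cultures to give inhibition.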

[3] = NCI Yeast Anticancer Drug Screen. Data for the mgt1 strain (AID 153); conditions: S. cerevisiae mgt1 mutant growth inhibition, hits give high values
How it was run: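 Genetically defined yeast (mgt1) treated with compound; inhibition of growth expressed against vehicle-treated controls.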

[4] = NCI Yeast Anticancer Drug Screen. Data for the rad50 strain (AID 155);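 further: 0% = growth of vehicle-only cultures of the same strain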; conditions: S. cerevisiae rad50 strain growth inhibition, hits give high values
How it was run: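 Compounds were tested on a yeast strain with an engineered DNA damage repair alteration; the reported value is growth inhibition normalised to vehicle treatment.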

[5] = NCI Yeast Anticancer Drug Screen. Data for the mec2-1 strain (AID 157); conditions: S. cerevisiae mec2-1 strain, hits give high values
How it was run: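 Readout is yeast growth inhibition, normalised to vehicle-treated controls, in the mec2-1 strain exposed to compound.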

[6] = NCI Yeast Anticancer Drug Screen. Data for the rad14 strain (AID 159);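 further: 0% = growth of vehicle-treated control cultures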; conditions: S. cerevisiae rad14 strain growth inhibition, hits give high values
How it was run: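 Compound-treated yeast with a defined DNA-repair lesion; growth inhibition normalised to vehicle-treated cultures.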

[7] = NCI Yeast Anticancer Drug Screen. Data for the sgs1 mgt1 strain (AID 161);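 further: 0% = growth of cultures given vehicle only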; conditions: S. cerevisiae sgs1 mgt1 strain, hits give high values
How it was run: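 Growth of a repair-deficient yeast mutant was monitored after compound treatment and expressed as inhibition relative to vehicle-treated cultures.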

[8] = NCI Yeast Anticancer Drug Screen. Data for the CLN2oe strain (AID 163);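 further: 0% = growth of vehicle-only control cultures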; conditions: S. cerevisiae CLN2oe strain, hits give high values
How it was run: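 Values reflect how much compound exposure reduced yeast growth, referenced to vehicle-exposed cells. Assay organism is a strain with a defined genetic change affecting cell-cycle control.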

[9] = NCI Yeast Anticancer Drug Screen. Data for the cln2 rad14 strain (AID 165);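 further: 0% = growth equal to vehicle treated cultures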; conditions: S. cerevisiae cln2 rad14 strain, hits give high values
How it was run: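 Relative to vehicle controls, growth inhibition of compound-treated cln2 rad14 yeast was recorded.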

[10] = NCI Yeast Anticancer Drug Screen. Data for the bub3 strain (AID 167); conditions: S. cerevisiae bub3 mutant strain, hits give high values
How it was run: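 Growth of a checkpoint-deficient yeast mutant is measured after compound exposure. Values represent inhibition relative to vehicle.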

[11] = NCI Yeast Anticancer Drug Screen. Data for the wt2 strain (AID 169);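 further: 0% = growth of vehicle-treated yeast cultures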; conditions: S. cerevisiae wt2 strain growth inhibition, hits give high values
How it was run: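 Values express reduction in yeast growth under compound treatment, referenced to vehicle-treated cells.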

[12] = NCI Yeast Anticancer Drug Screen. Data for the mlh1 strain (AID 171);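 further: 0% = growth of vehicle-treated control cultures of the same strain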; conditions: S. cerevisiae mlh1 strain growth inhibition, hits give high values
How it was run: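 Steps: expose the defined-mutant yeast strain to compound; expose a parallel culture to vehicle; measure growth; express compound effect as inhibition relative to the vehicle culture.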

[13] = NCI Yeast Anticancer Drug Screen. Data for the sgs1 strain (AID 173);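 further: 0% = growth of vehicle-only control cultures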; conditions: S. cerevisiae sgs1 mutant, hits give high values
How it was run: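 Treat defined-mutant yeast with compound; measure growth; calculate inhibition relative to vehicle-treated cells.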

[14] = NCI Yeast Anticancer Drug Screen. Data for the mlh1 rad18 strain (AID 175); conditions: S. cerevisiae mlh1 rad18 strain growth inhibition, hits give high values
How it was run: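 Test agents were incubated with a yeast strain of defined genotype (DNA damage repair defect). Inhibition of growth was derived by comparison with vehicle-exposed cultures.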

[15] = NCI Yeast Anticancer Drug Screen. Data for the rad18 strain (AID 177); conditions: S. cerevisiae rad18 mutant growth inhibition, hits give high values
How it was run: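 A genetically defined yeast mutant impaired in DNA damage repair was treated with test compounds, then its growth was measured against cultures receiving vehicle alone.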

[16] = at 5.0 µM (retest, dose inferred, filed as 0.5)
[17] = at 50.0 µM (retest, dose inferred, filed as 5.0)

Measured: growth inhibition

O=C1Nc2ccc(Br)cc2C1=Nc1ccc(Cl)cc1
inactive: [1]; at 1.2 µM -8% | [1]; at 3.7 µM -15% | [1]; at 11.0 µM 14% | [1]; at 33.0 µM 42% | [2]; at 1.2 µM -45% | [2]; at 3.7 µM -10% | [2]; at 11.0 µM -8% | [2]; at 33.0 µM 8% | [2]; at 100.0 µM 41% | [3]; at 1.2 µM -52% | [3]; at 3.7 µM -55% | [3]; at 11.0 µM -21% | [3]; at 33.0 µM 20% | [3]; at 100.0 µM 50% | [4]; at 1.2 µM -29% | [4]; at 3.7 µM -20% | [4]; at 11.0 µM 12% | [4]; at 33.0 µM 42% | [4]; at 50.0 µM 57.4% | [4]; at 100.0 µM 64% | [5]; at 1.2 µM -68% | [5]; at 3.7 µM -75% | [5]; at 11.0 µM -64% | [5]; at 33.0 µM -1% | [5]; at 50.0 µM 54.5% | [5]; at 100.0 µM 57% | [6]; at 1.2 µM -52% | [6]; at 3.7 µM -62% | [6]; at 11.0 µM -46% | [6]; at 33.0 µM -8% | [6]; at 100.0 µM 34% | [7]; [16] 8% | [7]; at 50.0 µM 53.4% | [8]; at 1.2 µM 2% | [8]; at 3.7 µM 1% | [8]; at 11.0 µM 20% | [8]; at 33.0 µM 24% | [8]; at 100.0 µM 52% | [9]; [16] 36% | [9]; [17] 54% | [9]; at 50.0 µM 34% | [10]; at 1.2 µM -38% | [10]; at 3.7 µM -26% | [10]; [16] 28% | [10]; at 11.0 µM -11% | [10]; at 33.0 µM 29% | [11]; at 1.2 µM -20% | [11]; at 3.7 µM -12% | [11]; at 11.0 µM -10% | [11]; at 33.0 µM 14% | [11]; at 100.0 µM 47% | [12]; at 1.2 µM -16% | [12]; at 3.7 µM -24% | [12]; at 11.0 µM -3% | [12]; at 33.0 µM 8% | [12]; at 100.0 µM 46% | [13]; at 1.2 µM -25% | [13]; at 3.7 µM -27% | [13]; at 11.0 µM 3% | [13]; at 33.0 µM 33% | [13]; at 100.0 µM 54% | [14]; [16] 67% | [14]; at 50.0 µM 58.5% | [15]; at 1.2 µM -24% | [15]; at 3.7 µM -13% | [15]; at 11.0 µM 2% | [15]; at 33.0 µM 32% | [15]; at 100.0 µM 60%
active: [1]; at 100.0 µM 71% | [4]; [16] 70% | [4]; [17] 100% | [5]; [16] 77% | [5]; [17] 100% | [7]; [17] 71% | [10]; [17] 86% | [10]; at 50.0 µM 83.4% | [10]; at 100.0 µM 81% | [14]; [17] 100%

CCOC(=O)CC1(C)/C(=N\Nc2ccc([N+](=O)[O-])cc2[N+](=O)[O-])CCC2C1CCC1(C)C(C(C)CCCC(C)C)CCC21 (stereo unspecified)
active: [4]; [16] 92% | [4]; [17] 90%
inactive: [2]; at 1.2 µM -2% | [2]; at 3.7 µM -1% | [2]; at 11.0 µM -2% | [2]; at 33.0 µM -2% | [2]; at 100.0 µM 1% | [4]; at 1.2 µM 1% | [4]; at 3.7 µM 2% | [4]; at 11.0 µM 3% | [4]; at 33.0 µM 0% | [4]; at 50.0 µM -50.5% | [4]; at 100.0 µM -1% | [5]; at 1.2 µM -4% | [5]; at 3.7 µM -4% | [5]; [16] 10% | [5]; at 11.0 µM -5% | [5]; at 33.0 µM -1% | [5]; [17] 10% | [5]; at 50.0 µM -6.8% | [5]; at 100.0 µM -5% | [6]; at 1.2 µM 0% | [6]; at 3.7 µM -2% | [6]; at 11.0 µM -4% | [6]; at 33.0 µM -3% | [6]; at 100.0 µM -3% | [7]; [16] 6% | [7]; [17] 4% | [7]; at 50.0 µM -26.4% | [8]; at 1.2 µM -2% | [8]; at 3.7 µM -4% | [8]; at 11.0 µM 6% | [8]; at 33.0 µM -2% | [8]; at 100.0 µM -5% | [9]; [16] 7% | [9]; [17] -3% | [9]; at 50.0 µM -21.4% | [10]; at 1.2 µM -1% | [10]; at 3.7 µM -3% | [10]; [16] -10% | [10]; at 11.0 µM -5% | [10]; at 33.0 µM -3% | [10]; [17] -11% | [10]; at 50.0 µM -1.1% | [10]; at 100.0 µM -5% | [11]; at 1.2 µM 0% | [11]; at 3.7 µM 1% | [11]; at 11.0 µM 0% | [11]; at 33.0 µM -1% | [11]; at 100.0 µM -1% | [12]; at 1.2 µM -1% | [12]; at 3.7 µM -3% | [12]; at 11.0 µM -2% | [12]; at 33.0 µM -3% | [12]; at 100.0 µM -3% | [13]; at 1.2 µM -1% | [13]; at 3.7 µM -3% | [13]; at 11.0 µM -2% | [13]; at 33.0 µM -1% | [13]; at 100.0 µM -2% | [14]; [16] 4% | [14]; [17] 2% | [14]; at 50.0 µM 0.05% | [15]; at 1.2 µM -2% | [15]; at 3.7 µM -5% | [15]; at 11.0 µM -3% | [15]; at 33.0 µM -5% | [15]; at 100.0 µM -4%
